Reference: PubChem BioAssay (NCATS)
Values joined by “and” are separate entries in the source; they are usually repeats but may differ in a detail not shown here. Equal entries are not always repeated. Unmarked numbers belong to inactive results. Records with an inconclusive call do not appear. A call without a number means that no potency is given here. Active and inactive are the calls of the source. Unless noted, calls come from the whole dose curve; as a rule, active = well fitted curve in the direction sought with a large enough effect; inconclusive = small, poorly fitted or top-dose-only effect, or another doubt; inactive = no such curve, though single readings can be large; an effect the other way counts as inactive or inconclusive.

Assays:
[1] = AP1 Signaling Pathway (AID 357; active = well fitted curve in either direction with a large enough effect, not every such curve was filed as active;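 note: ME-180 reporter cells stimulated with EGF at its EC50 level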); settings: ME-180 AP-1-bla reporter, EGF-induced, beta-lactamase ratio, 5 h; at 7.69 µM (top of the series) unless noted
Outline: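 AP-1-bla ME-180 cells, Opti-MEM + 0.5% dialyzed FBS, plated overnight 37 °C. Cpd titration + EC50 EGF, 5 h 37 °C. CCF4 2.5 h RT; ex 405, em 460/530 ratio → %activity, AC50.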

[2] = target: Cytochrome P450 1A2 (Homo sapiens) (UniProt P05177); assay: p450-cyp1a2 (AID 410; calls by dose curve; note: potency is the fitted concentration of half-maximal effect)
Outline: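 O-Demethylation of luciferin 6' methyl ether by human CYP1A2 is monitored as luciferase luminescence. Substrate sits at Km (100uM); enzyme is 20nM. Values are scaled to 57 uM furafylline as maximal inhibition.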

[3] = NFAT Signaling Pathway (AID 444; active = well fitted curve in either direction with a large enough effect, not every such curve was filed as active;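 note: carbachol stimulus at about its EC50 of 1 µM final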); settings: Jurkat NFAT-bla M1, carbachol, beta-lactamase ratio, 5 h; at 7.69 µM (top of the series) unless noted
Outline: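 Read-out: CCF4 FRET ratio (460 nm/530 nm) after 1 h RT dye loading, used for %activity and AC50 from titration series. Cells: Jurkat NFAT-β-lactamase/M1 line, treated with compound plus 1 uM carbachol for 5 h, 37 °C.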

[4] = Stat Signaling Pathway (AID 446; active = well fitted curve in either direction with a large enough effect, not every such curve was filed as active;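 note: ME-180 cervical cancer cells given 40 pM IL-6 alongside compound; SIE-controlled beta-lactamase reporter measured as 460/530 nm FRET emission ratio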); settings: ME-180 (cervical carcinoma) SIE beta-lactamase reporter, IL-6 stimulated, 5 h; at 7.69 µM (top of the series) unless noted
Outline: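 Overnight-plated ME-180 cells bearing a STAT Inducible Element beta-lactamase reporter; 5 h co-exposure to compound and 40 pM IL-6; values normalized to 300 pM IL-6 and 125 nM JAK inhibitor controls.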

[5] = target: Glucocorticoid receptor (Homo sapiens) (UniProt P04150); assay: GR-GFP Redistribution (AID 450;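 active = compounds whose dose series gives a full or clear partial fitted curve of increased nuclear translocation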; note: potency is the fitted concentration of half-maximal effect); settings: U2OS GR-GFP nuclear translocation, laser cytometry, 2 h
[6] = target: Glucocorticoid receptor (Homo sapiens) (UniProt P04150); assay: GR-EFC Redistribution (AID 451; calls by dose curve; note: potency is the fitted concentration of half-maximal effect); settings: CHO-K1 GR-EFC translocation, beta-gal luminescence, 2 h
Outline: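 Translocation of GR-ED fusion to nuclear EA restores b-gal, read by luminescence after 1 h room-temperature detection. Engineered CHO-K1 biosensor cells, 1,000/well, exposed 2 h at 37 C to titrations up to 46 uM final.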

[7] = target: Mitogen-activated protein kinase 10 (Mus musculus) (UniProt Q61831); assay: JNK3 AlphaScreen Assay (AID 530; active = well fitted curve in either direction with a large enough effect, not every such curve was filed as active;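 note: kinase came from lysate of stimulated human HepG2 cells; signal reports phosphorylation of biotinylated GST-cJun 1-79 at Ser73 with 10 µM ATP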)
Outline: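 qHTS titrations with 15 min compound pre-incubation before adding ATP (10 uM final). Read-out: AlphaScreen of Ser73-phosphorylated biotin-GST-cJun using HepG2 lysate JNK3 activated by IL-1β and TNFα.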

[8] = target: 3',5'-cyclic-AMP phosphodiesterase 4B (Homo sapiens) (UniProt Q07343); assay: qHTS Assay for Inhibitors of PDE-IV (AID 607; active = well fitted activation curve with a large enough effect in the main read-out, with a control signal flat, not every such curve was filed as active)
Outline: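 Live HEK293 cells with a modified cyclic nucleotide-gated (CNG) channel report intracellular cAMP via membrane-potential dye fluorescence (ex 535/em 590 nm). Endogenous PDE-IV was targeted. Compounds were tested at up to 22.9 uM final; RO 20-1724 100 uM served as control.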

[9] = target: Guanine nucleotide-binding protein G(i) subunit alpha-1 (Homo sapiens) (UniProt P63096); assay: qHTS Assay for Inhibitors of RGS12 GoLoco Motif Activity (Green Fluorophore) (AID 879);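 note: negative values mean loss of peptide binding seen as reduced polarization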
Outline: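 A drop in FITC polarization marked displacement of the FITC-tagged RGS12 GoLoco peptide (10 nM) from Gαi1 (50 nM). Compounds were incubated 10 min at room temperature in Tris pH 7.5 buffer containing 150 mM NaCl, 0.1 mM GDP and 0.05% NP40; unlabeled peptide titration served as control.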

[10] = target: Pyruvate kinase (Leishmania mexicana) (UniProt Q27686); assay: qHTS Validation Assay for Inhibitors of Leishmania Mexicana Pyruvate Kinase (AID 945)
Outline: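 qHTS eight-point titrations against 0.2 nM LmPYK (E451W) in imidazole buffer pH 7.2 with 0.5 mM PEP, 0.1 mM ADP; 1 h, room temperature. Readout: PKLight luminescence, normalized to neutral DMSO wells.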

[11] = target: Pyruvate kinase PKM (Homo sapiens) (UniProt P14618); assay: qHTS Assay for Activators of Human Muscle Pyruvate Kinase (AID 954; active = well fitted curve in the direction sought with a large enough effect, not every such curve was filed as active)
Outline: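 Screening used highly purified human pyruvate kinase M2 under submaximal activity, with PEP at its Km and ADP below Km. After an hour at room temperature, ATP was read by luciferase luminescence.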

[12] = target: Alpha-galactosidase A (Homo sapiens) (UniProt P06280); assay: Counterscreen for Glucocerebrosidase Inhibitors: qHTS Assay for Human alpha-Galactosidase at pH 4.5 (AID 992)
Outline: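 Each compound is preincubated briefly with 2 nM enzyme before substrate addition (80 uM); plates then sit 20 min at ambient temperature, are quenched with 1M NaOH/1M glycine, and read fluorometrically.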

[13] = target: alpha-glucosidase (Oryza sativa, rice) (UniProt Q653V4); assay: Counterscreen for Glucocerebrosidase Inhibitors: qHTS Assay for Rice alpha-Glucosidase at pH 5.0 (AID 997)
Outline: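 Endpoint fluorogenic assay at pH 5.0: compounds (0.7 nM to 77 uM) titrated against 4 nM rice enzyme and 400 uM 4-MU-alpha-glucoside for 20 min at room temperature; NaOH/glycine stop, read ex 365/em 440 nm, Hill-fitted AC50.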

[14] = target: Cytochrome P450 2D6 (Homo sapiens) (UniProt P10635); assay: qHTS Assay for Inhibitors and Substrates of Cytochrome P450 2D6 (AID 891);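 note: luciferin methyl ether substrate demethylated by CYP2D6 with NADPH regeneration; nearly all actives have a fitted effect of over 60% in size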
Outline: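 Luminescent read-out of luciferin formed by 5 nM human CYP2D6 demethylating 30 uM Luciferin-ME EGE (Km level) over 60 min at room temperature after NADPH regeneration addition. Data normalized to full inhibition by 1.43 uM quinidine.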

[15] = target: Cytochrome P450 3A4 (Homo sapiens) (UniProt P08684); assay: qHTS Assay for Activators of Cytochrome P450 3A4 (AID 885); note: nearly all actives have a fitted effect of over 65% in size; note: potency is the fitted concentration of half-maximal effect
Outline: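 Using 20nM recombinant human CYP3A4 in potassium phosphate (200mM), substrate Luciferin-PPXE at 25uM, luminescent luciferin detection followed a 60-min RT NADPH reaction; data scaled to 57 uM ketoconazole.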

[16] = target: Cytochrome P450 2C19 (Homo sapiens) (UniProt P33261); assay: qHTS Assay for Inhibitors and Substrates of Cytochrome P450 2C19 (AID 899); note: nearly all actives have a fitted effect of over 60% in size
Outline: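 Luminescence readout of luciferin formed from 10uM Luciferin-H EGE (KM level) by 5 nM CYP2C19 in 50mM KPO4. 60 min NADPH-driven reaction at 37C after 10 min compound preincubation; data scaled to 57uM ketoconazole inhibition.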

[17] = qHTS Assay for Identification of Small Molecule Agonists for Thrombopoietin (TPO) Signaling Pathway (AID 917)
Outline: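 Human TPO receptor–transfected Ba/F3 cells (murine, IL-3-dependent) in IL-3-deficient medium; compounds plus TPO at EC50, 26 pM final; 24 hrs, 37 C; GpIIb-luciferase luminescence after 10 min RT detection.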

[18] = target: Muscarinic acetylcholine receptor M1 (Rattus norvegicus) (UniProt P08482); assay: qHTS Assay for Antagonists of Acetylcholine Muscarinic M1 Receptor: Kinetic Measurement of Intracellular Calcium Response (AID 943);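 note: Fluo-4 calcium signal as peak divided by basal fluorescence over 4 min; nearly all actives have a fitted effect of over 75% in size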
Outline: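 Antagonism is measured as inhibition of the carbachol-evoked calcium rise in CHO cells transfected with rat M1. Cells are dye-loaded, exposed to compound for 10 min, then stimulated with 100 nM carbachol (EC80).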

[19] = target: Muscarinic acetylcholine receptor M1 (Rattus norvegicus) (UniProt P08482); assay: qHTS Assay for Antagonists of Acetylcholine Muscarinic M1 Receptor: Measurement of IP-One Response (AID 944); note: nearly all actives have a fitted effect of over 75% in size
Outline: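 Antagonist mode with rat M1 receptor transfected into CHO cells. Compound is added first for 10 min, carbachol at its EC80 follows for 30 min, and lysis reagents then allow TR-FRET detection of accumulated IP1.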

Sequence of Guanine nucleotide-binding protein G(i) subunit alpha-1 (Homo sapiens) (P63096 whole entry, looked up): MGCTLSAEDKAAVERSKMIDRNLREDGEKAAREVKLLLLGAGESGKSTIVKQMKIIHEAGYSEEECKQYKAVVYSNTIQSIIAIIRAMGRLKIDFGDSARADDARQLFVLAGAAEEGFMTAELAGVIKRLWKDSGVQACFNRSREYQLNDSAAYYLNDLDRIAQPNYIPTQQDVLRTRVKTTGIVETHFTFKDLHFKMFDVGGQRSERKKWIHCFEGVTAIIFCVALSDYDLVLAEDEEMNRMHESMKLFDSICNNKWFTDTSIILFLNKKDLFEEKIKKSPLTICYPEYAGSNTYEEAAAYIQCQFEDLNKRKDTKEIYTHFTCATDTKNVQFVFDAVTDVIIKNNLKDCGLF
Sequence of 3',5'-cyclic-AMP phosphodiesterase 4B (Homo sapiens) (Q07343 whole entry, looked up): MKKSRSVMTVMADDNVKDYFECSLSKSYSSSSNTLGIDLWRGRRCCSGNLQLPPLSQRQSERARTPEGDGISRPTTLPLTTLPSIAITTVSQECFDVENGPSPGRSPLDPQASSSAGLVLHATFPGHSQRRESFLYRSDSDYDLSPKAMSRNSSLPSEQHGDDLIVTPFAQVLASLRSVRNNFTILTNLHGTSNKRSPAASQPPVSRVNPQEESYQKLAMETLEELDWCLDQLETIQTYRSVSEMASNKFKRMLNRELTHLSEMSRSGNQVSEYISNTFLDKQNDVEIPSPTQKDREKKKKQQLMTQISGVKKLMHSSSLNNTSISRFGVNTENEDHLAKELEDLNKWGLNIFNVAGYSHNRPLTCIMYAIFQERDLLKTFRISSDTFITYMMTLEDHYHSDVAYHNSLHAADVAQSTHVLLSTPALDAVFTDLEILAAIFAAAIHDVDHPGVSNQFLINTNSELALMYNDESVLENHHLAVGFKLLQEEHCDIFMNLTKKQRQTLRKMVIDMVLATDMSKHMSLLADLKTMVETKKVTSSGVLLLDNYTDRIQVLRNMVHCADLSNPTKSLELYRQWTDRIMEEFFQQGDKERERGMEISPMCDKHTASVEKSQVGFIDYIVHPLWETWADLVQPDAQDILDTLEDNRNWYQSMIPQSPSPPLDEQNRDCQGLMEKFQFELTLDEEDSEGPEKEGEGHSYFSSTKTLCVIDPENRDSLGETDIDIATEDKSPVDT
Sequence of Alpha-galactosidase A (Homo sapiens) (P06280 whole entry, looked up): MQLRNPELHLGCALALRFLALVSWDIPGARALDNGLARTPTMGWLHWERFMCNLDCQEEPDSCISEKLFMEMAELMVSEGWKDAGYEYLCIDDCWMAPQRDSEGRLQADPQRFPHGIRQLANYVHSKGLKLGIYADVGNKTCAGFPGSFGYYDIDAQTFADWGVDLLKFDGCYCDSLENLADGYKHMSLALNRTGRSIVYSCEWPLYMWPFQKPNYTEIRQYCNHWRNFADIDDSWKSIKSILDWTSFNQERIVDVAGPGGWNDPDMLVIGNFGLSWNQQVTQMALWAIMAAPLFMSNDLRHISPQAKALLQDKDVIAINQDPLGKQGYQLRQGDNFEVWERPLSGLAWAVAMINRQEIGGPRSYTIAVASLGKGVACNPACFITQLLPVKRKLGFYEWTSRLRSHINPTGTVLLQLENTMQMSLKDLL
Sequence of Cytochrome P450 1A2 (Homo sapiens) (P05177 whole entry, looked up): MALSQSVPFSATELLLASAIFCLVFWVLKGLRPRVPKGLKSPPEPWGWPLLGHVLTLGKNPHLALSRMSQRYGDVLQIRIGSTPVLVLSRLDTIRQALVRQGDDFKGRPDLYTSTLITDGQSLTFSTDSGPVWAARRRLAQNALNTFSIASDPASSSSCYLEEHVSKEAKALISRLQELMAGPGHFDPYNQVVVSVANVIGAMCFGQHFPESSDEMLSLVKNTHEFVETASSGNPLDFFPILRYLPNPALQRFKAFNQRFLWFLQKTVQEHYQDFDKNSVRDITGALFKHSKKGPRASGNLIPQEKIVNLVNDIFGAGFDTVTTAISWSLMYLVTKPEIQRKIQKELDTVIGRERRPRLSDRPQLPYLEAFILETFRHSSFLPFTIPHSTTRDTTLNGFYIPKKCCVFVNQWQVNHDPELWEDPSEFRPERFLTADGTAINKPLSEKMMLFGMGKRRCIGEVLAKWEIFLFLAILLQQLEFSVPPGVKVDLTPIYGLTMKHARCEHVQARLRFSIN
Sequence of Muscarinic acetylcholine receptor M1 (Rattus norvegicus) (P08482 whole entry, looked up): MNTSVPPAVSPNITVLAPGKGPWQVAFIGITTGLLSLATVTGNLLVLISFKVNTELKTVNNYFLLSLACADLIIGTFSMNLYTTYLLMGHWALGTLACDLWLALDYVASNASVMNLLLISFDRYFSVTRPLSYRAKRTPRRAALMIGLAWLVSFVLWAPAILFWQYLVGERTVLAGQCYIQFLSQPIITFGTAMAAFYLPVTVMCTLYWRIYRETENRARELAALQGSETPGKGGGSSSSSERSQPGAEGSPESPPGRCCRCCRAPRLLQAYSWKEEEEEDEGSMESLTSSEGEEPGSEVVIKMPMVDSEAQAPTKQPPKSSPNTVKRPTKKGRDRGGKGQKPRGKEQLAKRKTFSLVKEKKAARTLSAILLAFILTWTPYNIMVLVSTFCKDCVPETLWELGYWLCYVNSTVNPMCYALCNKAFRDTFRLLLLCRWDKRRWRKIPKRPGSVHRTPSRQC
Sequence of Pyruvate kinase PKM (Homo sapiens) (P14618 whole entry, looked up): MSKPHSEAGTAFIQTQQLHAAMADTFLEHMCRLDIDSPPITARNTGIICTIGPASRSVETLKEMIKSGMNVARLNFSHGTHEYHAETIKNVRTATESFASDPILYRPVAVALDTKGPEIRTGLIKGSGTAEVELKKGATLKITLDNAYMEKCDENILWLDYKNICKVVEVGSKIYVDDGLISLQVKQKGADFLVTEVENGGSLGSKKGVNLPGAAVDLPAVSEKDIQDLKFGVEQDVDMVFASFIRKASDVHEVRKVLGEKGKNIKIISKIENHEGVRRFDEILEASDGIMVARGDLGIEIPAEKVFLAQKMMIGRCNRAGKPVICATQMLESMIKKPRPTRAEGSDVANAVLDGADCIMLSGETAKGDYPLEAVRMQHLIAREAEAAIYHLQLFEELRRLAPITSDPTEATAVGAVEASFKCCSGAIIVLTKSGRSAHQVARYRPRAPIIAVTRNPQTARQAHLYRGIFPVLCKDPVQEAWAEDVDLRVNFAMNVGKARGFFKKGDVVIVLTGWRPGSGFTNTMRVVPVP
Sequence of Cytochrome P450 3A4 (Homo sapiens) (P08684 whole entry, looked up): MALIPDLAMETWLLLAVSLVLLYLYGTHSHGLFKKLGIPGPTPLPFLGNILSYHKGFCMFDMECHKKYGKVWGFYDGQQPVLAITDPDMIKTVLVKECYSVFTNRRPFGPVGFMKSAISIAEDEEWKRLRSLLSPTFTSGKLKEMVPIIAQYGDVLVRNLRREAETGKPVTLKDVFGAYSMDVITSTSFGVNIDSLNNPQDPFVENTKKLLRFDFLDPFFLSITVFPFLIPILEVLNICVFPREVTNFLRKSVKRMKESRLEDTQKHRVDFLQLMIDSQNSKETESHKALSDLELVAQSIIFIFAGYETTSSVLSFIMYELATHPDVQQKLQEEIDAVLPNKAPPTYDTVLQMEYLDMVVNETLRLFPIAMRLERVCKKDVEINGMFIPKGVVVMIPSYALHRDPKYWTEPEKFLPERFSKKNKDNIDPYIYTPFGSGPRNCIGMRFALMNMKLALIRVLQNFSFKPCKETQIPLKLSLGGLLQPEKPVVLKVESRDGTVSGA
Sequence of Pyruvate kinase (Leishmania mexicana) (Q27686 2-499 E452W): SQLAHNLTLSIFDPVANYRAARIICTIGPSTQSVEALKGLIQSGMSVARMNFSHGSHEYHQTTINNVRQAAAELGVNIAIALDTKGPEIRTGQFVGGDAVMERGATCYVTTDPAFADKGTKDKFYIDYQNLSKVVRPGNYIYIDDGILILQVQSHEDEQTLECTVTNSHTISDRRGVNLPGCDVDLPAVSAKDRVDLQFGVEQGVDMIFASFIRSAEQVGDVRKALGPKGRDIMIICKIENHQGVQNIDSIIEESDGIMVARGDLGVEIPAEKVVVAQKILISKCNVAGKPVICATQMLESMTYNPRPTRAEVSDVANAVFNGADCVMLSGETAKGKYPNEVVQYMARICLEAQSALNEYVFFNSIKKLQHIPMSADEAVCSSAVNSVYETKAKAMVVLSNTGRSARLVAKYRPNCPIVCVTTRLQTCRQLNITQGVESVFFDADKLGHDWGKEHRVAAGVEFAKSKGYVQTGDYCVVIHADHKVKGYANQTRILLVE
Sequence of Glucocorticoid receptor (Homo sapiens) (P04150 whole entry, looked up, the tested form may be a part): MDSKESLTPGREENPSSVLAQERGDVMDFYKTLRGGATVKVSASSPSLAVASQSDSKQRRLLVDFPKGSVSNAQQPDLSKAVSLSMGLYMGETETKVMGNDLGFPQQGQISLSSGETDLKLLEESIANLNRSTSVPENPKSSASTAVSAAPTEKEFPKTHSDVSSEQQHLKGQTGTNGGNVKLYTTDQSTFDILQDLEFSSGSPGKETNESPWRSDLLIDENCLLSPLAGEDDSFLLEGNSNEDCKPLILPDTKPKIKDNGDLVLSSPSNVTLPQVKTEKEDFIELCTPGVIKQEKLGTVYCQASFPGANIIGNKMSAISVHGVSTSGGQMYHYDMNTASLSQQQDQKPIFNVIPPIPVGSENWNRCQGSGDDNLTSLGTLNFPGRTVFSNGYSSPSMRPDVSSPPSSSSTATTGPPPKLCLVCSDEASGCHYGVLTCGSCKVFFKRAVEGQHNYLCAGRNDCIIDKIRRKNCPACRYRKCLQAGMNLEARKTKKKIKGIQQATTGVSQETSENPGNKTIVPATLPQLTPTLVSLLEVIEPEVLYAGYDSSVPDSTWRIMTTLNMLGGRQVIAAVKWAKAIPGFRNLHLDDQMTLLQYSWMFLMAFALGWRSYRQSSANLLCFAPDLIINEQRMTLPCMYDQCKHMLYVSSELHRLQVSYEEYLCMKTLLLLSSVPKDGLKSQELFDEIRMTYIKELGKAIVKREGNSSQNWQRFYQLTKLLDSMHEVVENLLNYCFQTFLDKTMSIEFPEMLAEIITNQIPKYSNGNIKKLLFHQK

Row | Compound | activity change, negative = inhibition [1] | Potency [2] | activity change, negative = inhibition [3] | activity, negative = inhibition [4] | Potency [5] [µM] | Potency [6] [µM] | Potency [7] | Potency [8] | outcome [9] | outcome [10] | outcome [11] | outcome [12] | Potency [13] | Potency [14] | Potency [15] | Potency [16] | outcome [17] | Potency [18] | Potency [19]
1 | COc1ccc2c(c1)CCC1C2CC[C@]2(C)[C@H](NCCCCCCN3C(=O)C=CC3=O)CC[C@@H]12 (stereo not given in full) | -7.36% [at 38 µM] | inactive | 12.6% [at 38 µM] | 1% [at 38 µM] | > 46 | > 46 | inactive | inactive | inactive | inactive | inactive | inactive | inactive |  |  |  |  |  | 
2 | O=C(O)CSC1=NCCN1 | 17% | inactive | 7.29% | 4.64% | > 46 | > 9.22 | inactive | inactive |  |  |  |  |  | inactive |  |  |  |  | 
3 | COc1ncc2nc(-c3cc(F)cc(F)c3)c(=O)n(C3CC3)c2n1 | 5.87% | 1.58 µM (active) | -2% | -19.2% | > 9.22 | > 46 | inactive | inactive |  |  |  |  |  |  | inactive |  |  |  | 
4 | NC(N)=Nc1nc2ccc([N+](=O)[O-])cc2[nH]1 | 0.0978% | 3.16 µM (active) | 0.0962% | 9.75% | > 46 | > 9.22 | inactive | inactive |  |  |  |  |  |  | 3.16 µM (active) |  |  |  | 
5 | N[C@H](CCCC(=O)O)C(=O)O | 3.41% [at 38 µM] | inactive | 7.48% [at 38 µM] | -3.61% [at 38 µM] | > 46 | > 46 | inactive | inactive | inactive | inactive | inactive | inactive | inactive |  |  | inactive | inactive | inactive | inactive
6 | CN1CCc2c(cc(O)c(O)c2Cl)[C@H](c2cccc(Cl)c2)C1 | 26% [at 38 µM] | inactive | -25.3% [at 38 µM] | -20% [at 38 µM] | > 46 | > 46 | inactive | inactive | inactive | inactive | inactive | inactive | inactive |  |  |  |  |  | 
7 | O=[N+]([O-])c1ccc(Nc2nc3ccccc3s2)cc1 | 18.2% | inactive | -2.36% | 0.26% | > 46 | > 9.22 | inactive | inactive |  |  |  |  |  |  | inactive |  |  |  | 
8 | Nc1ncnc2c1ncn2[C@@H]1CCCO1 | 2.44% [at 38 µM] | inactive | -4.45% [at 38 µM] | -7.91% [at 38 µM] | > 46 | > 46 | inactive | inactive |  | inactive | inactive | inactive | inactive |  |  |  | inactive |  | inactive
9 | NC(=O)c1ncn([C@@H]2O[C@@H](CO)[C@@H](O)[C@H]2O)c1O | 15.7% [at 38 µM] | inactive | 2.24% [at 38 µM] | 3.38% [at 38 µM] | > 46 | > 46 | inactive | inactive | inactive | inactive | inactive | inactive | inactive |  |  |  | inactive | inactive | 
10 | O=C(O)/C=C\c1cnc[nH]1 | 4.19% [at 38 µM] | inactive | 9.72% [at 38 µM] | 3.14% [at 38 µM] | > 46 | > 46 | inactive | inactive | inactive |  | inactive | inactive | inactive |  | inactive |  | inactive | inactive | inactive
11 | Nc1ncnc2c1nc(Sc1ccc(Cl)cc1)n2[C@@H]1O[C@H]2COP(=O)(O)O[C@@H]2[C@H]1O | 6.42% [at 38 µM] | inactive | -0.761% [at 38 µM] | 5.32% [at 38 µM] | > 46 | > 46 | inactive | inactive | inactive | inactive | inactive | inactive | inactive |  |  |  | inactive | inactive | inactive
12 | CC(C)C[C@H](NC(=O)[C@@H](O)[C@@H](N)Cc1ccccc1)C(=O)O | 16.3% [at 38 µM] and 2.81% [at 38 µM] | inactive | -15.3% [at 38 µM] and -3.04% [at 38 µM] | 25.1% [at 38 µM] and 3.44% [at 38 µM] | > 46 | > 46 | inactive | inactive | inactive | inactive | inactive | inactive | inactive |  |  |  | inactive |  | inactive
